Smad3 inh = Smad3/FoxH1 peptide binding inhibitors, primary screen, biochemical, TR-FRET. Mothers against decapentaplegic homolog 3 (Homo sapiens), P84022. TR-FRET Smad3/Dy647-FoxH1 peptide binding, europium anti-His. inhibition, % at 25 µM. 88,000 tested, 0.29% active. AID 630, 2007;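 active means compounds that reduce the energy-transfer binding signal between the protein and its labelled peptide by more than half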;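 further: 0% = Smad3 plus labelled peptide maximal FRET and 100% = peptide-only background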
Target sequence (P84022 whole entry, looked up): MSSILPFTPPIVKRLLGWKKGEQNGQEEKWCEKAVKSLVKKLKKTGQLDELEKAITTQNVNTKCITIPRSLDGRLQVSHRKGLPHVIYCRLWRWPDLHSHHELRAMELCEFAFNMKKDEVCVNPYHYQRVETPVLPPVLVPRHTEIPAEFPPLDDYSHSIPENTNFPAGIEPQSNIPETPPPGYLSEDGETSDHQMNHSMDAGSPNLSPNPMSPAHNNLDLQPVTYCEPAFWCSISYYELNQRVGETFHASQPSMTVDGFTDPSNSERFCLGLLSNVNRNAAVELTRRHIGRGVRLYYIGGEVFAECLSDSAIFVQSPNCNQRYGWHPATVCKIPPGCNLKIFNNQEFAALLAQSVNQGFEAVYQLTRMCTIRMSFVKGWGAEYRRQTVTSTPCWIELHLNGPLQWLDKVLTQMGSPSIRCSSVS
PostGolgi yeast = phenotypic screen on post-Golgi transport, primary screen. post-Golgi transport phenotypic cell assay. inhibition, % at 10 µM. 98,000 tested, 0.9% active;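 further: yeast cells grown in 1536-well plates; yeast grown about 18 h at 30C before absorbance read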
hDAT+cocaine = changed hDAT dopamine uptake under cocaine IC80, either direction, primary screen, cocaine antagonist project, cell-based, LLC-PK1 hDAT, [14C]-dopamine uptake, MLSMR; 110,000 tested, 1.3% active; LLC-PK1 hDAT cells, [14C]-dopamine uptake with cocaine IC80; actives deviate in either direction; B-score at 10 µM; AID 449768, 2010;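 active means Z score or B-score, a plate-position-corrected score, falls beyond the plate's 99.7% confidence bounds, in either direction; inactive means both scores lie inside the 99.7% bounds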;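 further: scored against the spread of the other compound wells on the same plate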
Cav3 T inh = Cav3.2 calcium influx blockers – cell-based, Fluo-4 calcium fluorescence, FDSS, MLSMR library, primary screen | Cav3.2-expressing cells; active compounds read low | B-score at 10 µM | 100,000 tested, 4% active;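 active means single-dose well whose peak fluorescence ratio is a statistical outlier from its plate by either plate-standardised score or position-corrected B-score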
PostGolgi ctrl = growth inhibition of yeast control strain, primary screen, counter-screen for post-Golgi transport modulator project; efflux-deficient yeast background strain, growth absorbance A615, 16 h; inhibition, % at 10 µM; 98,000 tested, 5% active
TNAP act DEA = human TNAP enzyme activators, primary screen, biochemical, luminescent, intermediate phosphate acceptor level. activation factor at 20 µM. purified TNAP, CDP-star luminescence, 100 mM DEA, 30 min; active compounds read high; scale: 0 levamisole-inhibited, 1 vehicle-only enzyme. 64,000 tested, under 10 active. Alkaline phosphatase, tissue-nonspecific isozyme (Homo sapiens), P05186. AID 813, 2007;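 active means activation factor of at least 2 at 20 µM, relative to controls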
* marks the source's active call; other numbers are inactive results. Rows were chosen to be rich in hits. Some 8.7% of all compounds tested hit in one or more screens of this group. Unless noted, no stated cut-off is given here; in the data, active means inhibition above about 30%; inactive means the rest.

Cc1cc(C(=O)CSc2nnc(Nc3ccccc3F)s2)c(C)n1CC1CCCO1 (configuration not stated) was read as Smad3 inh 3, PostGolgi yeast 3, hDAT+cocaine 0.045, Cav3 T inh -6.9*, PostGolgi ctrl 9 and TNAP act DEA 1.
Screening O=S(=O)(Cc1cc(Oc2ccccc2)nc(-c2ccccc2)n1)c1ccccc1 returned PostGolgi yeast 5, hDAT+cocaine -0.65, Cav3 T inh -5.1* and PostGolgi ctrl 11.
For O=C(c1ccc2c3n(nc2c1)-c1ccccc1CO3)N1CCCCC1 the results were hDAT+cocaine 2.6* and Cav3 T inh 0.79.
For C=CCn1c(SCc2ccccc2C#N)nnc1-c1cc(Br)ccc1O the results were Smad3 inh 9, PostGolgi yeast -8, hDAT+cocaine 0.07, Cav3 T inh -2.9, PostGolgi ctrl 52* and TNAP act DEA 0.9.
`CCCn1c(=O)[nH]c(=O)c2c1nc(-c1ccc3c(c1)OCCO3)n2CCN1CCOCC1` gave Smad3 inh 8, PostGolgi yeast 0, hDAT+cocaine 0.04, Cav3 T inh 1.3, PostGolgi ctrl 8 and TNAP act DEA 0.9.
COc1ccc(C2=NOC(C(=O)N3CCN(c4ccccc4OC)CC3)C2)cc1 (configuration not stated) was read as Smad3 inh -2, PostGolgi yeast -4, hDAT+cocaine -1.1, Cav3 T inh -0.063, PostGolgi ctrl 2 and TNAP act DEA 1.
For Cc1ccccc1Cc1c(C)nc2c(C(=O)NCc3ccco3)cnn2c1C the results were Smad3 inh 5, PostGolgi yeast -14, hDAT+cocaine 3*, Cav3 T inh -5.2, PostGolgi ctrl 42* and TNAP act DEA 0.9.
For CCOC(=O)c1cccc(NC(=O)C2CCCO2)c1 (configuration not stated) the results were Smad3 inh 5, PostGolgi yeast 0, hDAT+cocaine -0.41, Cav3 T inh 0.41, PostGolgi ctrl 16 and TNAP act DEA 0.9.
Screening COc1ccc(OC)c(NC(=O)c2nnn(Cc3ccc(Br)cc3F)c2N)c1 returned Smad3 inh -4, PostGolgi yeast -13, hDAT+cocaine 0.26, Cav3 T inh -0.74, PostGolgi ctrl 31* and TNAP act DEA 0.9.
CN(C)c1ccc(/C=C(\C#N)C(=O)Nc2nc3c(s2)CCN(Cc2ccccc2)C3)cc1 was read as Smad3 inh 13, Cav3 T inh -4* and PostGolgi ctrl 4.
For Cc1cc(/C=N/n2cnnc2)c(C)n1-c1cccc(Cl)c1 the results were Smad3 inh -21, PostGolgi yeast 14, PostGolgi ctrl 7 and TNAP act DEA 0.9.
Screening O=C(NC1CCCCC1)C(c1ccco1)N(Cc1cccs1)C(=O)Cn1nnc2ccccc21 (configuration not stated) returned Smad3 inh -3 and TNAP act DEA 1.
For COc1ccc(C2N=C(c3ccccc3)NC(c3ccccc3)=N2)cc1 the results were Smad3 inh -1, hDAT+cocaine 0.42 and Cav3 T inh -1.3.
Screening COc1cc(Nc2nc(-c3ccccc3)c3cc(C)ccc3n2)cc(OC)c1OC returned PostGolgi yeast -1 and PostGolgi ctrl 35*.
`COc1ccc(S(=O)(=O)Nc2ccc(C)cc2)cc1N(C)S(=O)(=O)c1ccc(Cl)cc1` gave PostGolgi yeast 3, hDAT+cocaine -1, Cav3 T inh -3 and PostGolgi ctrl 4.
Screening COc1ccc(CCn2c(C)cc3c(c2=O)C(c2ccc4c(c2)OCO4)C(C#N)=C(N)O3)cc1OC (configuration not stated) returned Smad3 inh -9, PostGolgi yeast 8, hDAT+cocaine 2.6*, Cav3 T inh 1, PostGolgi ctrl 17 and TNAP act DEA 0.9.
Screening COc1cc2c(cc1OC)C(/C(C#N)=N\O)=NC(C)(C)C2 returned Smad3 inh 0, PostGolgi yeast -3, hDAT+cocaine 0.77, Cav3 T inh 0.042, PostGolgi ctrl 3 and TNAP act DEA 0.9.
For CCCC(O)(c1ccc(Cl)cc1)C(CN1CCOCC1)c1ccccc1 (configuration not stated) the results were Smad3 inh 3, PostGolgi yeast 1, hDAT+cocaine -2.8*, Cav3 T inh -1.2 and PostGolgi ctrl 50*.
`N#Cc1c(N2CCN(C(=O)c3ccccc3)CC2)nc(-c2ccccc2)c2c1CCCC2` gave Smad3 inh 6, PostGolgi yeast 57*, hDAT+cocaine -0.57, Cav3 T inh -4.9* and PostGolgi ctrl 28.
O=C(c1ccc(S(=O)(=O)N2CCCCCC2)cc1)N1CCC(CN2C(=O)c3cccc4cccc(c34)C2=O)CC1 was read as PostGolgi yeast 16 and PostGolgi ctrl 28.
`CCN(CC)S(=O)(=O)c1ccc(C)c(C)c1` gave Smad3 inh 9, PostGolgi yeast 1, hDAT+cocaine -0.89, Cav3 T inh 0.055 and PostGolgi ctrl 21.
`COc1ccc(/C=C2\CCc3ccccc3C2=O)cc1Cn1nc(C)cc1C` gave Smad3 inh 6, PostGolgi yeast -7, hDAT+cocaine 4.9*, Cav3 T inh -4.3* and PostGolgi ctrl 22.
For CCN(C(=O)CN1CCCc2ccccc21)c1c(N)n(Cc2ccccc2)c(=O)[nH]c1=O the results were Smad3 inh -14 and TNAP act DEA 0.9.
Screening COc1ccc(NC(C)=O)cc1NC(C)C(=O)Nc1cccc2ccccc12 (configuration not stated) returned Smad3 inh -5, PostGolgi yeast 3, hDAT+cocaine -0.62, Cav3 T inh 1.6 and PostGolgi ctrl -6.
Screening Cc1cc(C(=O)Nc2c(C)nn(Cc3ccccc3Cl)c2C)no1 returned PostGolgi yeast -7, hDAT+cocaine 0.073, Cav3 T inh -0.27, PostGolgi ctrl -1 and TNAP act DEA 0.9.
For Cc1ccc(NC(=O)c2noc3c2CCc2ccccc2-3)cc1 the results were Smad3 inh -10, PostGolgi yeast 7, hDAT+cocaine 0.16, Cav3 T inh 0.49 and PostGolgi ctrl 4.
